Assay outcomes deposited in PubChem by National Center for Advancing Translational Sciences (NCATS).
In the library only some 2.4% were active in any assay of this set; here they are far more common.
Pol iota inh: blocks human DNA polymerase iota activity. Potency, µM (titrated, usually from 115 µM), usual class: inhibitors. AID 588590. 390,000 compounds, 1% hits. Pol iota fluorescent replication assay, 10 min
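Fluorescent replication assay read twice, at 0 min and 10 min after adding 50 nM (final) substrate. Enzyme (10 nM) and compounds were first incubated 15 min at room temperature; enzyme-free buffer wells were negative controls.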
FEN1 inhibitor: inhibitors of human flap endonuclease 1; 390,000 compounds, 0.35% hits; AID 588795; P39748; Potency, µM (highest dose often 114 µM), actives largely listed as inhibitors; Recombinant FEN1 flap cleavage, fluorescence, 15 min; note: nearly all actives have a fitted effect of over 65% in size
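Steps: FEN1 (10 nM) dispensed; compound added by pin tool; 15 min at room temperature; substrate added to 50 nM final; reads at 0 min and 15 min; data normalized and fitted (four-parameter Hill).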
Pol eta inh: inhibitors of human DNA polymerase eta | Q9Y253 | recombinant Pol eta, fluorescent DNA replication assay | Potency, µM (series often up to 114 µM), hits mostly inhibitors | 390,000 compounds, 1.2% hits
Target sequence (Q9Y253 whole entry, looked up): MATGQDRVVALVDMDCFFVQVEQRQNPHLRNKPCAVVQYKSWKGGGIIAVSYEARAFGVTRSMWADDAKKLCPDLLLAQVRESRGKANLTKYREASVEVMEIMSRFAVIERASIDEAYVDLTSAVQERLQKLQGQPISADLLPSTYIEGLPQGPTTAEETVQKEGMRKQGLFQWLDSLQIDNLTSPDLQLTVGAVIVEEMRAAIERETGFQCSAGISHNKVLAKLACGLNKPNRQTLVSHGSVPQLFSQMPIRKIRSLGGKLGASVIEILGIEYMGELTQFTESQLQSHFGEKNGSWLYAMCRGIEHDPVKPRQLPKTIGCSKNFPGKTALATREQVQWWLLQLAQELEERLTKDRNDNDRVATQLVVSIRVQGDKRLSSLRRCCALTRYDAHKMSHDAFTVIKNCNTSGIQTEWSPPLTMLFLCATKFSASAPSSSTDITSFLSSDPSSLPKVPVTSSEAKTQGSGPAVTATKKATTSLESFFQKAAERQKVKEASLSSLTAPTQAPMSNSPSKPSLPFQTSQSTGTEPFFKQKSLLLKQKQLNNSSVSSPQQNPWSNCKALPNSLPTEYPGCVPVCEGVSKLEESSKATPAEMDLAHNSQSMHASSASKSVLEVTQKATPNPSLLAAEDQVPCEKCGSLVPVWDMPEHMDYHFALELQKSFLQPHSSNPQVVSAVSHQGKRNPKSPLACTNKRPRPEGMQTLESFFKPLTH
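Pol eta (10 nM) was preincubated with compounds for 15 min at room temperature, after which fluorescent replication substrate (50 nM final) was added to start the reaction. Fluorescence was read kinetically at 0 and 10 min.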
Pol beta inh: blocks human DNA polymerase beta activity | P06746 | Potency, µM (top dose mostly 114 µM), hits mostly inhibitors | Pol beta primer extension/strand displacement, fluorescence kinetic | 340,000 compounds, 1.3% hits | AID 485314
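Reaction started by 50 nM substrate onto compound-treated Pol beta (10 nM, 15 min preincubation, room temperature); plates read at 0 min and 10 min. Normalized concentration-effect data fitted by four-parameter Hill equation.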
POLK inh: DNA polymerase kappa (human) inhibition; 400,000 compounds, 0.53% hits; Potency, µM (highest dose often 107 µM), actives largely listed as inhibitors; purified Pol kappa, fluorescent DNA synthesis assay, 10 min; Q9UBT6
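Readout: fluorescence, taken kinetically at 0 and 10 min. Conditions: 10 nM Pol kappa, 15 min RT compound preincubation, 50 nM substrate final. Controls: enzyme-free buffer wells.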
WRN helicase inh: inhibitors of human WRN helicase. WRN helicase unwinding, fluorescent forked duplex, kinetic. Potency, µM (highest dose often 114 µM), actives largely listed as inhibitors. 360,000 compounds, 0.46% hits. Q14191; note: nearly all actives have a fitted effect of over 55% in size
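Primary qHTS, 1536-well format. 20 nM WRN + compound, 15 min RT; start with 100 nM forked fluorophore/quencher duplex, 2 mM ATP (final); kinetic read ex 525/em 598 nm.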
PGK validate: TbPGK inhibition, hit validation; shares compounds with POLK inh; TbPGK coupled GAPDH assay, Kinase-Glo luminescence; Potency, µM (series often up to 57.5 µM), hits mostly inhibitors; 500 compounds, 79% hits; note: nearly all actives have a fitted effect of over 65% in size
Pol iota confirm: Human Pol iota inhibitor confirmatory assay. Pol iota primer extension, TAMRA/BHQ fluorescence. shares compounds with POLK inh. Potency, µM, hits mostly inhibitors. 1,500 compounds, 77% hits
Large screens that a line does not name were inactive (follow-up assays come after a bar, where shown). Calls come from the whole dose curve; as a rule, active = well fitted curve in the direction sought with a large enough effect; inconclusive = small, poorly fitted or top-dose-only effect, or another doubt; inactive = no such curve, though single readings can be large; an effect the other way counts as inactive or inconclusive.

Cc1ccccc1Nc1nn2c(=O)c3ccc(C(=O)NCc4ccccc4)cc3nc2s1	Pol iota inh 79µM, Pol eta inh inconclusive, Pol beta inh 13µM (no result: WRN helicase inh) | Pol iota confirm inconclusive
CC[C@]12c3[nH]c4ccccc4c3CCN1C(=O)C(CC(=O)NCc1ccco1)C[C@@H]2C(=O)N1CCN(C(=O)c2ccco2)CC1 (stereo partly drawn)	none (no result: Pol beta inh)
CC(C)C(C(=O)O)N1C(=O)/C(=C/C=C/c2ccco2)SC1=S (stereo not drawn)	Pol iota inh 1.1µM, FEN1 inhibitor 18µM, Pol eta inh 0.79µM, Pol beta inh 1.6µM, POLK inh 3.2µM, WRN helicase inh 3.5µM | PGK validate 2.6µM
Cc1ccc2c(c1)N(CC(=O)Nc1c(C)cccc1C)C(=O)c1cccnc1O2	none
COc1c(O)c(=O)n2c3ccccc3c3ccnc1c32	Pol iota inh inconclusive, FEN1 inhibitor 11µM (no result: Pol beta inh) | Pol iota confirm 4.7
CC(C)NC(=O)N[C@H]1CC[C@H](CC(=O)NCc2ccc(Oc3ccccc3)cc2)O[C@@H]1CO	none (no result: Pol iota inh, FEN1 inhibitor, Pol eta inh, Pol beta inh, POLK inh)
O=Cc1ccc2[nH]ccc2c1	none (no result: Pol eta inh, Pol beta inh, WRN helicase inh)
CCN(CC)c1ccc(C(=C2C=CC(=[N+](CC)CC)C=C2)c2ccc(S(=O)(=O)O)cc2S(=O)(=O)[O-])cc1	Pol iota inh inconclusive, FEN1 inhibitor inconclusive, Pol eta inh 20µM (no result: Pol beta inh) | PGK validate 16µM
O=C(O)c1ccc(-c2ccc(/C=C3\NC(=O)N(Cc4ccc(Cl)cc4)C3=O)o2)cc1Cl	Pol iota inh 1.4µM, FEN1 inhibitor 28µM, Pol eta inh 1.3µM, Pol beta inh 4.5µM, POLK inh 4.5µM, WRN helicase inh 22µM | PGK validate 5.8µM
CC1=C(C(=O)Nc2ccccc2C)C(c2cccs2)n2nc(SCc3ccccc3)nc2N1 (stereo not drawn)	none (no result: WRN helicase inh)
CCCCN(c1ccccc1)c1ncnc2c1cnn2-c1ccc(Cl)cc1	none (no result: WRN helicase inh)
CC1=CC2=NC(=O)/C(=C\c3ccc(-c4cccc(Cl)c4)o3)C(=N)N2O1	Pol iota inh inconclusive, Pol eta inh 5.6µM, Pol beta inh inconclusive | Pol iota confirm inconclusive
COc1ccc(-c2csc(NC(=O)c3cccc(N4C(=O)CCC4=O)c3)n2)cc1C	none
CCN(CC)c1ccc(C(=C2C=CC(=[N+](CC)CC)C=C2)c2ccc(N(CC)CC)cc2)cc1	FEN1 inhibitor inconclusive (no result: Pol beta inh) | PGK validate 16µM
c1ccc(C2=NNC(=NC3CC3)SC2)cc1	Pol iota inh inconclusive | PGK validate 16µM
Cc1ccc(CCNC(=O)CCN2N=C(c3ccc(C)cc3)CCC2=O)cc1	none (no result: WRN helicase inh)
CCOC(=O)c1c(C)c(-c2ccccc2)n(CC(=O)Nc2cccc(C)c2C)c1C	none (no result: WRN helicase inh)
COc1ccccc1NC(C)C(=O)c1c[nH]c2ccccc12 (stereo not drawn)	none (no result: Pol eta inh, Pol beta inh, WRN helicase inh)
Cc1ccc(C(=O)O/N=C(\N)c2nonc2N)cc1	none | PGK validate 23.1µM
O=C(COc1ccccc1)NCC(c1cccs1)S(=O)(=O)c1ccc(Cl)cc1 (stereo not drawn)	Pol beta inh 18µM (no result: WRN helicase inh) | PGK validate inconclusive
Cc1ccc(NC(=O)CN2C(=O)S/C(=C/c3ccc(-c4cccc(C(=O)O)c4)o3)C2=O)cc1	Pol iota inh 25µM, FEN1 inhibitor 20µM, Pol eta inh 5.6µM, Pol beta inh 11µM, POLK inh 32µM, WRN helicase inh inconclusive | PGK validate 12µM
COc1cc(N(C)C)c(OC)cc1/C=C1\C=Cc2ccccc21	none (no result: Pol eta inh, Pol beta inh, WRN helicase inh)
